This is one part of the list. The source made the active and inactive calls.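 How the source made its calls, unless noted: active means mean inhibition over 43.08%, the solvent-only control mean plus 3 SD; inactive means the rest.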
Columns and labels:
[1] = molecular target: Nuclear receptor coactivator 3 (Homo sapiens) (UniProt Q9Y6Q9); test: NCOA3 GAL4-fusion reporter inhibition – cell-based, luminescence, quadruplicate, confirmation (AID 588792); details: HEK293 GAL4-SRC3 luciferase reporter, at 3.6 µM, stronger effect = higher value;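 further: 0% = DMSO treated cells and 100% = gossypol at 36 µM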
[2] = test system: transactivating tegument protein VP16 (Human herpesvirus 1), Gal4-VP16 luciferase reporter; test: repression of VP16-driven luciferase reporter – cell-based, luminescence, high throughput, counter-screen for SRC3 inhibitor project (AID 588794; in the data active means inhibition above about 30%); details: mammalian cells, at 3.6 µM, stronger effect = higher value
[3] = molecular target: Nuclear receptor coactivator 1 (Homo sapiens) (UniProt Q15788); test: NCOA1 GAL4-fusion reporter inhibition – cell-based, luminescence, quadruplicate, confirmation (AID 588820;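 active means mean inhibition above 46.68%, the untreated control wells mean plus 3 SD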;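 further: 0% = DMSO wells and 100% = gossypol 36 µM treated wells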); details: HEK293 GAL4-SRC1 luciferase reporter, at 3.6 µM, stronger effect = higher value
[4] = repression of VP16-driven luciferase reporter – cell-based, luminescence, high throughput, counter-screen for SRC1 inhibitor project (AID 588824; in the data active means inhibition above about 25%); details: cell-based VP16 transactivation luciferase luminescence; at 3.6 µM; stronger effect = higher value
[5] = test system: transactivating tegument protein VP16 (Human herpesvirus 1); test: compounds suppressing VP16-driven luciferase signal – cell-based, luminescence, single concentration, counter-screen for SRC2 inhibitor project (AID 652007; in the data active means inhibition above about 36%); details: cell-based VP16 transactivation luciferase reporter, at 8.9 µM, stronger effect = higher value
[6] = molecular target: Nuclear receptor coactivator 2 (Homo sapiens) (UniProt Q15596); test: inhibition of GAL4-SRC2 driven luciferase expression – cell-based, luminescence, HEK293, triplicate, confirmation (AID 652008;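 active means mean inhibition above 46.5%, the solvent-only control mean plus 3 SD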;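 further: 0% = DMSO-treated cells and 100% = Gossypol at 36 µM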); details: HEK293 GAL4-SRC2 luciferase reporter, at 8.9 µM, stronger effect = higher value
[7] = StAR promoter reporter inhibitors, counter-screen for LRH-1 inverse agonist project, cell-based, luminescence, high throughput (AID 651611; in the data active means inhibition above about 28%); details: StAR promoter luciferase reporter counterscreen, at 3.6 µM, stronger effect = higher value
[8] = molecular target: Nuclear receptor subfamily 5 group A member 2 (Homo sapiens) (UniProt O00482); test: NR5A2 activity suppression in reporter cells – cell-based, luminescence, confirmation (AID 651613; in the data active means inhibition above about 42%;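 further: HEK293T cells co-transfected with LRH-1 and StAR promoter luciferase reporter; 0% = vehicle wells and 100% = parental cells lacking receptor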); details: cell-based LRH-1 luciferase reporter, inverse agonism; at 3.6 µM; stronger effect = higher value
[9] = molecular target: Steroidogenic factor 1 (Homo sapiens) (UniProt Q13285); test: inverse agonism at SF1 nuclear receptor – cell-based, luminescence, high throughput, counter-screen for LRH-1 inverse agonist project (AID 651614; in the data active means inhibition above about 44%;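 further: cells cotransfected with StAR promoter reporter and SF1 expression vector; 0% = vehicle on cells with receptor and 100% = vehicle on cells lacking receptor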); details: cell-based SF1 luciferase reporter, at 3.6 µM, stronger effect = higher value
[10] = compounds suppressing VP16-driven luciferase signal – cell-based, luminescence, high throughput, counter-screen for LRH-1 inverse agonist project (AID 651615; in the data active means inhibition above about 33%); details: Gal4-VP16 luciferase reporter cells, at 3.6 µM, stronger effect = higher value
[11] = VP16-driven transactivation reporter suppression – cell-based, luminescence, HEK293, counter-screen for COUP-TFII antagonist project (AID 687007; in the data active means inhibition above about 13%); details: HEK293 Gal4-VP16 luciferase reporter, at 8.5 µM, stronger effect = higher value
[12] = molecular target: COUP transcription factor 2 (Homo sapiens) (UniProt P24468); test: retest of COUP-TFII reporter suppressors – cell-based, luciferase reporter, HEK293, triplicate, confirmation (AID 687008;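 active means mean inhibition over three repeats above a set limit taken from the earlier primary screen, cut at about 38% in these data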;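 further: 100% = cells given the luciferase reporter alone without the COUP-TF2 vector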); details: HEK293 NGFI-A luciferase reporter, luminescence; at 8.5 µM; stronger effect = higher value
[13] = molecular target: Photoreceptor-specific nuclear receptor (Homo sapiens) (UniProt Q9Y5X4); test: retest of NR2E3-NCOR disrupting agonists – cell-based, luminescence, CHO-S two-hybrid, confirmation (AID 624378;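 active means average inhibition above a cutoff equal to the mean inhibition of all tested compounds plus one SD, cut at about 70% in these data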;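 further: 0% = DMSO in NR2E3 cells and 100% = DMSO in cells lacking NR2E3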); details: CHO-S mammalian two-hybrid NR2E3-NCOR, luciferase luminescence; at 3.98 µM; stronger effect = higher value
[14] = nonselective effects on VP16 transactivation – cell-based, luminescence, CHO-S, high throughput, counter-screen for NR2E3 agonist project, confirmation (AID 624379;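 active means mean inhibition above a cutoff equal to the average over all tested compounds plus one standard deviation, cut at about 70% in these data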;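 further: 0% = DMSO with VP16-transfected cells and 100% = DMSO with cells lacking VP16; higher means less reporter light so more repression of VP16 activity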); details: CHO-S GAL4-VP16 luciferase reporter, at 3.98 µM, stronger effect = higher value

Measured: inhibition

Chain of Nuclear receptor subfamily 5 group A member 2 (Homo sapiens) (O00482 whole entry, looked up): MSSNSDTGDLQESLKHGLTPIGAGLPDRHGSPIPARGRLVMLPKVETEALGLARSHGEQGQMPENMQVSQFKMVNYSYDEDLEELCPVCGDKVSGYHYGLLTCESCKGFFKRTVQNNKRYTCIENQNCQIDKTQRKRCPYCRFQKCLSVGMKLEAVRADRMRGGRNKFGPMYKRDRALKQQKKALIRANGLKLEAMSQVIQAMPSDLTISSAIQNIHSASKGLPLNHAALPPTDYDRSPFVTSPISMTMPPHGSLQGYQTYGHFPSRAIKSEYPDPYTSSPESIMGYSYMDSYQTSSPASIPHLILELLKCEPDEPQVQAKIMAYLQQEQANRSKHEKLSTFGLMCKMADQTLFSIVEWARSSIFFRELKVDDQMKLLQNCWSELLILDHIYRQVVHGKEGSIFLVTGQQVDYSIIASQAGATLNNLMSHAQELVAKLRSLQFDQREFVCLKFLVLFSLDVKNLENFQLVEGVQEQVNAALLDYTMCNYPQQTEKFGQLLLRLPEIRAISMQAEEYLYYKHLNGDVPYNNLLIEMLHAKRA
Chain of COUP transcription factor 2 (Homo sapiens) (P24468 whole entry, looked up): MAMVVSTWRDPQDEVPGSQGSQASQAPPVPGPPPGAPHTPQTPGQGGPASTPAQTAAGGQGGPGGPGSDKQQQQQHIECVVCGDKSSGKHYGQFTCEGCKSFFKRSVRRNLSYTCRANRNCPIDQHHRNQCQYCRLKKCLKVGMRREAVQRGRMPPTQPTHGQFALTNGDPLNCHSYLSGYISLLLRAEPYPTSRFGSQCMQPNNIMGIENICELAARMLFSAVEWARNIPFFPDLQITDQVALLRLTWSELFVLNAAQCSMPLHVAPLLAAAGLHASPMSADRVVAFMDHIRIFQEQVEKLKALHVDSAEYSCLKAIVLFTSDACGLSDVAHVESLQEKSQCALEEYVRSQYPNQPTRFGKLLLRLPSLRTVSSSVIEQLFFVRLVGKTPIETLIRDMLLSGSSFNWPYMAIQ
Chain of Nuclear receptor coactivator 1 (Homo sapiens) (Q15788 whole entry, looked up, the tested form may be a part): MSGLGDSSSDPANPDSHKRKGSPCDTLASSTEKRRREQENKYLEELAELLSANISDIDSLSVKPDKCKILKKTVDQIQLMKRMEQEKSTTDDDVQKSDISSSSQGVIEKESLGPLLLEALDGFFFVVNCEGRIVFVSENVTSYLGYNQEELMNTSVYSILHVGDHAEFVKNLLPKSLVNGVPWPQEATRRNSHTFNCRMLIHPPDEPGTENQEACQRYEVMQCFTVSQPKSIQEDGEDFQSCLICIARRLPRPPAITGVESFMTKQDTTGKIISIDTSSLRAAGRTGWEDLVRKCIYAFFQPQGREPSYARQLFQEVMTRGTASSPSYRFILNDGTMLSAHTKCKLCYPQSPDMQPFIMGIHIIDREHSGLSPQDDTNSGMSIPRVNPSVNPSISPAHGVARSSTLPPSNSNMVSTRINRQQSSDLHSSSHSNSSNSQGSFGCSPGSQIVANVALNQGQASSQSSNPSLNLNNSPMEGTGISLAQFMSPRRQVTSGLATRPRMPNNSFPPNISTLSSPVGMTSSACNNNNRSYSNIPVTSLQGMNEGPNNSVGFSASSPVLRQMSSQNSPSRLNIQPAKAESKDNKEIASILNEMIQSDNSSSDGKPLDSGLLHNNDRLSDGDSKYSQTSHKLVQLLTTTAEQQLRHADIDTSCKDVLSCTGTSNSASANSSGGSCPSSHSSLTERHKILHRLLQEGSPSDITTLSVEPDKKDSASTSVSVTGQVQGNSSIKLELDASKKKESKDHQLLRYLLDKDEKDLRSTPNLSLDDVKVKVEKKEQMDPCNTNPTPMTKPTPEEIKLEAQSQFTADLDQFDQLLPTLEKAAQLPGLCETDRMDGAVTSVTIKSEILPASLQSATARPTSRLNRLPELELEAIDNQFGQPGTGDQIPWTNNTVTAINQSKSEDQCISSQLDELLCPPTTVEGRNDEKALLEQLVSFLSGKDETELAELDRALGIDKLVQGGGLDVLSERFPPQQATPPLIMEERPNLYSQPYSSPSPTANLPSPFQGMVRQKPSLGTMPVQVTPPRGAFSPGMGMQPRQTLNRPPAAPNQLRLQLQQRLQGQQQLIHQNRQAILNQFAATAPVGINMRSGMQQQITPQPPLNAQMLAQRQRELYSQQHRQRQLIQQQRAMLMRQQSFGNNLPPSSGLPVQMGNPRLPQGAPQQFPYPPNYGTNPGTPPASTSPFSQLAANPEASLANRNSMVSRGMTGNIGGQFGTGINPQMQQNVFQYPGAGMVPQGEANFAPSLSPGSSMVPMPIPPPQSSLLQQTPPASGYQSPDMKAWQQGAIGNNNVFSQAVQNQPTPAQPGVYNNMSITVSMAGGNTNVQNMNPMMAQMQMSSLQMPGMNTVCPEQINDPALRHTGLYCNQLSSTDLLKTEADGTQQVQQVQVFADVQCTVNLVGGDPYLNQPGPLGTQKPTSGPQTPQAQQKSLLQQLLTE
Chain of Nuclear receptor coactivator 3 (Homo sapiens) (Q9Y6Q9 whole entry, looked up, the tested form may be a part): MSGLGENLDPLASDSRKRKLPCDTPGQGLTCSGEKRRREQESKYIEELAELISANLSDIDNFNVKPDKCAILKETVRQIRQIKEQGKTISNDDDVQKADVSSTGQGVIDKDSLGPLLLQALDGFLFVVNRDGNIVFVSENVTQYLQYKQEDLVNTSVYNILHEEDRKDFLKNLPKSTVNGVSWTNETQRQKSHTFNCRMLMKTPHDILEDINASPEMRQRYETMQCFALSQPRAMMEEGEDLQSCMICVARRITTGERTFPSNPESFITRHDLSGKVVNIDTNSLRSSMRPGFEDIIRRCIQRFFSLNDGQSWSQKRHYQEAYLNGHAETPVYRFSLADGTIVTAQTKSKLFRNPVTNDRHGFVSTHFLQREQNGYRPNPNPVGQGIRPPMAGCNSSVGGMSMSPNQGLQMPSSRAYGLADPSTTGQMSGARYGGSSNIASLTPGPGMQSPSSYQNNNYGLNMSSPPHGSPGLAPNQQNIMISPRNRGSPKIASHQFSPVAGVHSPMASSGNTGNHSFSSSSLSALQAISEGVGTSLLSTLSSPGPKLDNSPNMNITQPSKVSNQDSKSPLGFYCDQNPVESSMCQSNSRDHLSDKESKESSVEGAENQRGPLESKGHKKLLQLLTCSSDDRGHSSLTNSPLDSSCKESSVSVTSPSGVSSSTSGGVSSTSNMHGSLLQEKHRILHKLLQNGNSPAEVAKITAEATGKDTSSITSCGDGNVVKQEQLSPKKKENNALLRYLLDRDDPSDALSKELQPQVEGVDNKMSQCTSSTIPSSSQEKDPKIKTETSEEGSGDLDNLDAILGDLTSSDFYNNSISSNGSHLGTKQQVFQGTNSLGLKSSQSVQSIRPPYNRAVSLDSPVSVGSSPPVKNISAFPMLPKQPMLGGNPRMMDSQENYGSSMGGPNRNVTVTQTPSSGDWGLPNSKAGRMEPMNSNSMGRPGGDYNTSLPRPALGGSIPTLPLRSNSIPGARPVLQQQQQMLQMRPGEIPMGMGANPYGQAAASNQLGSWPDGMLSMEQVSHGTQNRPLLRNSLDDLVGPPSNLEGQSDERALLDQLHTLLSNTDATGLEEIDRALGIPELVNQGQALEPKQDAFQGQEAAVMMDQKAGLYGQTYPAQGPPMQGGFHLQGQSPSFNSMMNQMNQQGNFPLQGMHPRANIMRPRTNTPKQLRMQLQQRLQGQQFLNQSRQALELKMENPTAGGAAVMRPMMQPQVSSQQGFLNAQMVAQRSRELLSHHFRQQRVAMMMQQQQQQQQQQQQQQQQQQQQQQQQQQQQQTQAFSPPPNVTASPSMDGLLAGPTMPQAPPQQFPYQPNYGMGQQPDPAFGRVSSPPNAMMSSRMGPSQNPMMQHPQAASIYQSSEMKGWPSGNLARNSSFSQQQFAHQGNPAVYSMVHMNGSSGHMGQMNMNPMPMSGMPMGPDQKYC
Chain of Steroidogenic factor 1 (Homo sapiens) (Q13285 whole entry, looked up, the tested form may be a part): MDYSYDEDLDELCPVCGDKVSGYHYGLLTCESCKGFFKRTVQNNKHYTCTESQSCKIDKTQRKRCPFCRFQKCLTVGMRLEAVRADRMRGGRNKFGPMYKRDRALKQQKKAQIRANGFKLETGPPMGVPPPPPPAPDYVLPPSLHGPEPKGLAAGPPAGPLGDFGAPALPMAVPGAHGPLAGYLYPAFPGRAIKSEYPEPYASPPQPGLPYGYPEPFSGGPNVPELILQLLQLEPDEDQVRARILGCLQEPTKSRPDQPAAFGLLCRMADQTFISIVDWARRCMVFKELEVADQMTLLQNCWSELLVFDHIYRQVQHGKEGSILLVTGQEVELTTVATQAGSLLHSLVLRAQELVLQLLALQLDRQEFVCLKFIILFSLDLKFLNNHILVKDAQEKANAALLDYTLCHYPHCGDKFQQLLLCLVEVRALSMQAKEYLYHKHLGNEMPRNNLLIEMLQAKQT
Chain of Photoreceptor-specific nuclear receptor (Homo sapiens) (Q9Y5X4 whole entry, looked up): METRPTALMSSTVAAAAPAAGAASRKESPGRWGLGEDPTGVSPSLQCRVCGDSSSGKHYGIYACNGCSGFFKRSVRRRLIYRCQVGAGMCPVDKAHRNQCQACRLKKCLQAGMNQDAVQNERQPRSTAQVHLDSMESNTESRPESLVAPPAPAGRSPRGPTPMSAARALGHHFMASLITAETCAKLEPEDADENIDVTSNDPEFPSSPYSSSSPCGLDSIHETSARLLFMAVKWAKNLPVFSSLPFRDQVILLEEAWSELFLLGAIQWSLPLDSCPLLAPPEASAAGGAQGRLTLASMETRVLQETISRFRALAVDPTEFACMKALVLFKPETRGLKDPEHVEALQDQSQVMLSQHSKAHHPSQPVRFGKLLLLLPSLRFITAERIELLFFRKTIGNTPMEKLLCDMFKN

Cc1c([N+](=O)[O-])c2ccc(O)cc2n1-c1ccccc1
inactive: [5] 2.8% | [6] 35.8%
active: [1] 53.5% | [2] 31.6% | [3] 55.4% | [4] 30.1%

O=C(Nc1ccc2c(c1)OCCO2)C(c1ccnc2ccccc12)N1CCN(c2ccc(C(F)(F)F)cn2)CC1 (stereo not drawn)
inactive: [1] 24.6% | [2] 18.1% | [3] 11.8% | [5] -0.8%
active: [4] 30.7% | [6] 57.8%

CCN(c1ccc(OC)cc1)c1ncnc2nc[nH]c12
active: [1] 66.8% | [2] 45.6% | [3] 67.2% | [4] 48.6%
inactive: [5] -3.42% | [6] 45.7%

CC(C)(C)C(=O)Nc1ccc(N=Nc2ccccc2)cc1
inactive: [2] 28.6% | [3] -19.6% | [4] -23.9%
active: [1] 69.1% | [5] 54.7% | [6] 66%

O=C1NC(=S)N/C1=C\c1cccnc1
active: [1] 49.2% | [2] 36.6% | [3] 52.9% | [4] 33.3%
inactive: [5] 0.14% | [6] 44%

C=CCOc1ccc(/C=C2\SC(=S)N(CCC(=O)O)C2=O)cc1
active: [6] 91.5%
inactive: [1] 32.8% | [2] -27% | [3] 35.5% | [4] -38.4% | [5] -24.5%

Cc1ccc2nc(C(F)(F)F)c(C#N)c(N)c2c1
active: [1] 48.2% | [6] 50.1%
inactive: [2] 9.27% | [3] 27.6% | [4] 2.5% | [5] 1.92%

COC(=O)CCNc1ccc2c(c1)OCCO2
inactive: [1] 7.16% | [2] -2.66% | [3] -12.2% | [4] -15.9% | [5] -9.29% | [6] 39.5%

COc1ccc(-c2n(Cc3ccccc3)c3ccccc3[n+]2Cc2ccccc2)cc1
active: [1] 64% | [2] 66.2% | [7] 76.3% | [8] 109% | [9] 90.3% | [10] 94.4%

C[n+]1c2n(c3ccccc31)N=C(c1ccc(-c3ccccc3)cc1)CS2
inactive: [1] 36.6%
active: [2] 52.8% | [7] 32.7% | [8] 87.7% | [9] 78.2% | [10] 72.8%

O=C(Nc1ccccc1)Nc1cc(OCC(F)(F)F)cc(OCC(F)(F)F)c1
active: [8] 71.3% | [9] 54.7% | [10] 54.3%
inactive: [1] 21.7% | [2] 20.5% | [7] 22.9%

COC(=O)c1ccc(COC(=O)c2[nH]c(C)c(C(C)=O)c2C)o1
active: [8] 54.4% | [10] 41%
inactive: [1] 19.6% | [2] 15.9% | [7] 12.8% | [9] 38.7%

CCC(C)Nc1nc(-c2ccccn2)nc2ccccc12 (stereo not drawn)
active: [7] 45.6% | [8] 67.2% | [9] 78.3% | [10] 42.9%
inactive: [1] 3.88% | [2] 11.9%

CCc1ccc(N(CC)c2ncnc3nc[nH]c23)cc1
inactive: [5] 4.69% | [11] -1.24% | [12] 17.4%
active: [1] 50.1% | [2] 33% | [3] 56.7% | [4] 36.9% | [6] 50.7%

COc1ccc2c(c1OC)C(=O)N1c3ccccc3C(=O)N(c3ccccc3F)C21 (stereo not drawn)
active: [7] 53.5% | [8] 48.5% | [9] 54.1%
inactive: [1] 17.7% | [2] 10.7% | [10] 16.9%

Cc1ccc(C(=O)Nc2sc3c(c2C(=O)O)CCC(C)C3)o1 (stereo not drawn)
inactive: [1] 28%
active: [2] 68.3% | [7] 53.4% | [8] 89.5% | [9] 85.8% | [10] 77%

C=CCSc1nsc(NC(=O)Nc2cccc(C(C)=O)c2)n1
inactive: [3] 46.4% | [5] -25.7% | [6] 17.3% | [11] -25.6% | [12] 2.43%
active: [1] 44% | [2] 31.2% | [4] 27.2%

Cc1cc(C)c[n+](C(C)C(=O)c2ccc(-c3ccccc3)cc2)c1 (stereo not drawn)
inactive: [1] 16.9%
active: [2] 40.2% | [7] 29.7% | [8] 81.4% | [9] 66.4% | [10] 64.2%

CN(c1ccccc1)S(=O)(=O)c1cccc(C(=O)OCC(=O)Nc2ccc(C(N)=O)cc2)c1
inactive: [1] 6.76% | [2] -5.87% | [7] 16.5% | [8] 1.26% | [9] 10% | [10] -16.3%

O=c1oc2ccccc2cc1-c1cn(-c2ccccc2)c(=S)[nH]1
inactive: [1] 11% | [2] 23.1% | [3] -68.1% | [4] -22.7%
active: [11] 46.9% | [12] 60.8%

Cc1ccc(OCCN2CCN(c3ncnc4sc(C)c(C)c34)CC2)cc1
active: [2] 39.1% | [7] 34.8% | [8] 56.1% | [9] 61.3% | [10] 53.9%
inactive: [1] 4.63%

COc1cc(/C=N/NC(N)=S)cc(Br)c1OCc1ccccc1F
active: [1] 54.7% | [7] 33.5% | [8] 74.1% | [9] 70.8% | [10] 40.5%
inactive: [2] 14.2%

c1ccc(C[n+]2cccc3c4ccccc4ccc32)cc1
inactive: [1] 32.6%
active: [2] 54.8% | [7] 41.7% | [8] 83.4% | [9] 74.3% | [10] 70.4%

CC(=O)Nc1ccc(-c2csc(NC(=O)Nc3ccccc3)n2)cc1
inactive: [1] 4.6% | [2] -0.97% | [3] -38.2% | [4] -3.98% | [11] -18.8% | [12] 35.7%

CCN(C(C)=O)c1cnc(C=NNC(N)=S)c2ccccc12
inactive: [1] 39.5% | [2] 29.1%
active: [7] 78.7% | [8] 75.7% | [9] 69.5% | [10] 69.3%

COc1ccc(Nc2ccncc2[N+](=O)[O-])cc1
active: [8] 75.5% | [9] 64.4% | [10] 39.3%
inactive: [1] 41.1% | [2] 27.4% | [7] 13.4%

CC(C)(C)Nc1nc(-c2ccccn2)nc2ccccc12
inactive: [1] 35% | [14] 49.7%
active: [2] 43.1% | [13] 99.2% | [7] 69.1% | [8] 85.6% | [9] 84.7% | [10] 63.9%

CC(=O)c1c(C)[nH]c(C(=O)OCC(=O)Nc2ccc(Cl)cc2[N+](=O)[O-])c1C
active: [2] 38% | [8] 59.6% | [9] 62.2% | [10] 54.5%
inactive: [1] 9.25% | [7] 22%

CCN(CC)c1ccc(/C=N/NC(=O)c2cccc(S(=O)(=O)N3CCOCC3)c2)c(O)c1
active: [1] 60% | [2] 61.7% | [7] 79.2% | [8] 96.4% | [9] 82.6% | [10] 64.8%

O=C(N/N=C/c1c(O)ccc2ccccc12)c1[nH]ncc1Br
active: [1] 58.8% | [2] 53.9% | [7] 77.2% | [8] 95.8% | [9] 83.8% | [10] 73.6%

CC1(C)CC[C@]2(C(=O)n3ccnc3)CC[C@]3(C)[C@H](C(=O)C=C4[C@@]5(C)C=C(C#N)C(=O)C(C)(C)[C@@H]5CC[C@]43C)[C@@H]2C1
active: [1] 93.8% | [2] 82% | [4] 93.8%

NC(=O)c1ccc(N2CCN(S(=O)(=O)c3cccs3)CC2)c([N+](=O)[O-])c1
inactive: [1] -7.6% | [7] 21%
active: [2] 34.7% | [8] 64.7% | [9] 63.9% | [10] 46.1%

CC(=NNC(=S)N1CCCC1)c1ccccn1
active: [1] 54.1% | [2] 64.5% | [4] 66.4%

N=c1c2c(n(Cc3ccccc3)c3c1CCC3)CCC2
active: [2] 44.1% | [7] 37.3% | [8] 79.2% | [9] 72.9% | [10] 62.4%
inactive: [1] 19.5%

Cc1cc(C)cc(NC(=O)c2ccc([N+](=O)[O-])o2)c1
inactive: [1] 22.4% | [2] 2.31% | [10] 20%
active: [7] 53% | [8] 76.3% | [9] 74.7%

COc1cc2c(c(OC)c1OC)-c1ccc(SC)c(=O)cc1C(NC=O)CC2 (stereo not drawn)
active: [1] 44.5% | [7] 67% | [8] 65.8% | [9] 69.7% | [10] 54.5%
inactive: [2] 15.7%

C=CCC1(CC=C)CCCN1C(=O)c1cc(COc2ccc(-n3cncn3)cc2)on1
inactive: [1] 5.51% | [11] -1.01%
active: [2] 30.2% | [13] 97.4% | [14] 86.5% | [12] 49.6%

C#CC(=O)N(c1ccc(OC)c(OC)c1)C(C(=O)NC1CCCC1)c1cccs1 (stereo not drawn)
active: [8] 57.3%
inactive: [1] 25.2% | [2] -2.4% | [7] 17.7% | [9] 35.4% | [10] 10.9%

Reference: PubChem BioAssay
